Assay results taken from the supplement of paper PMC12494721.
Where a name gives a salt, the structure may show the parent alone.

Experiments:
Details in all cases: incubation time: 27 h, anaerobic, 37 °C;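 for the amine columns active = adjusted P below 0.05 in both replicates with a change the same way and a mean fold change under 0.8 or over 1.25; inactive = the rest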
[1] = system: Clostridium sporogenes DSM 1664; assay: growth (OD595) fold change vs plate DMSO controls (fold change (ratio)); higher = more growth
Method in brief: (§1)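 The 96-well mGAM cultures had been kept anaerobic for 27 h at 37 °C before being shaken and read at 595 nm. Blank subtraction, compound background correction with 20 µM compound solutions in water, and a calibration factor of 5 turned the readings into OD. Growth is given as the fold change versus the median of plate DMSO controls. Fold changes above 1.5 were set to NA, and the values are means of 2 biological replicates.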

Escherichia coli IAI1 [2] = assay: as above
Method in brief: as §1

[3] = system: Klebsiella aerogenes DSM 30053; assay: as above
Method in brief: as §1

[4] = system: Ruminococcus gnavus DSM 108212; assay: as above
Method in brief: as §1

[5] = system: Klebsiella aerogenes DSM 30053; assay: fold change of Histamine concentration vs plate DMSO controls (fold change (ratio)); higher = more amine produced, active = hit call of the paper (significant change in both replicates, either direction)
Method in brief: (§2)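 In 80 µL wells, cultures of four gut bacterial strains in mGAM started at OD 0.1 before a 1:1 dilution and grew anaerobically at 37 °C for 27 h. Compounds were added to 20 µM final, except sweeteners at 50 µM final. After extraction of whole cultures with cold acetonitrile/methanol plus 0.1% formic acid and centrifugation, amines were measured by LC–triple-quadrupole MS in dynamic MRM mode against external calibration curves, with within-batch drift correction. Values give fold change over DMSO controls on the same plate, averaged across 2 biological replicates.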

[6] = system: Clostridium sporogenes DSM 1664; assay: fold change of Tryptamine concentration vs plate DMSO controls (fold change (ratio)); higher = more amine produced, active = hit call of the paper (significant change in both replicates, either direction)
Method in brief: as §2

[7] = system: Ruminococcus gnavus DSM 108212; assay: as above
Method in brief: as §2

Escherichia coli IAI1 [8] = assay: fold change of Putrescine concentration vs plate DMSO controls (fold change (ratio)); higher = more amine produced, active = hit call of the paper (significant change in both replicates, either direction)
Method in brief: as §2

[9] = system: Klebsiella aerogenes DSM 30053; assay: as above
Method in brief: as §2

Escherichia coli IAI1 [10] = assay: fold change of Cadaverine concentration vs plate DMSO controls (fold change (ratio)); higher = more amine produced, active = hit call of the paper (significant change in both replicates, either direction)
Method in brief: as §2

[11] = system: Klebsiella aerogenes DSM 30053; assay: as above
Method in brief: as §2

[12] = system: Ruminococcus gnavus DSM 108212; assay: fold change of 2-Phenylethylamine concentration vs plate DMSO controls (fold change (ratio)); higher = more amine produced, active = hit call of the paper (significant change in both replicates, either direction)
Method in brief: as §2

SMILES	growth [1]	growth (Escherichia coli IAI1 [2])	growth [3]	growth [4]	fold change of Histamine concentration [5]	fold change of Tryptamine concentration [6]	fold change of Tryptamine concentration [7]	fold change of Putrescine concentration (Escherichia coli IAI1 [8])	fold change of Putrescine concentration [9]	fold change of Cadaverine concentration (Escherichia coli IAI1 [10])	fold change of Cadaverine concentration [11]	fold change of 2-Phenylethylamine concentration [12]
Cc1ncc([N+](=O)[O-])n1CC(O)CCl (stereo not given) [Ornidazole] (20 µM)	0.007	0.984	1.04	0.0518	0.885 (inactive)	0.00845 (active)	0.0747 (active)	0.976 (inactive)	0.986 (inactive)	0.962 (inactive)	1.02 (inactive)	0.0499 (active)
O=C(O)c1cccnc1 [Niacin] (20 µM)	0.979	1.07	1.01	0.963	0.97 (inactive)	0.994 (inactive)	1.03 (inactive)	1 (inactive)	1.03 (inactive)	0.981 (inactive)	1.02 (inactive)	0.993 (inactive)
CCCCC(=O)N(Cc1ccc(-c2ccccc2-c2nnn[nH]2)cc1)[C@H](C(=O)O)C(C)C [Valsartan] (20 µM)	1.14	1.19	1.08	1.06	0.913 (inactive)	1.05 (inactive)	1.07 (inactive)	1.17 (inactive)	0.951 (inactive)	0.941 (inactive)	1.05 (inactive)	1.12 (inactive)
O=C(O)/C=C/c1ccc(Cn2ccnc2)cc1 [Ozagrel hydrochloride] (20 µM)	0.923	0.982	0.994	0.975	1.02 (inactive)	1.01 (inactive)	1.04 (inactive)	1.01 (inactive)	0.993 (inactive)	1.01 (inactive)	0.986 (inactive)	0.999 (inactive)
O=C(Nc1cccc2c(=O)cc(-c3nnn[nH]3)oc12)c1ccc(OCCCCc2ccccc2)cc1 [Pranlukast] (20 µM)	1.1	1.07	0.999	0.934	0.986 (inactive)	0.686 (active)	0.804 (inactive)	1.02 (inactive)	1.01 (inactive)	1.03 (inactive)	1.02 (inactive)	0.865 (inactive)
CNCC(O)c1ccc(OC(=O)C(C)(C)C)c(OC(=O)C(C)(C)C)c1 (stereo not given) [Dipivefrin hydrochloride] (20 µM)	1.15	1.07	0.982	1.02	1.01 (inactive)	1.15 (inactive)	1.11 (inactive)	1.01 (inactive)	0.981 (inactive)	0.995 (inactive)	0.991 (inactive)	1.16 (inactive)
NC(=O)Cc1cccc(C(=O)c2ccccc2)c1N [Nepafenac] (20 µM)	1.01	1.03	1.06	1.09	0.929 (inactive)	1.04 (inactive)	1.06 (inactive)	0.989 (inactive)	0.993 (inactive)	0.962 (inactive)	1.04 (inactive)	1.11 (inactive)
CC(C)Cc1ccc(CC(=O)O)cc1 [Ibufenac] (20 µM)	1.08	1.1	1.06	1.24	0.908 (inactive)	1.04 (inactive)	1 (inactive)	1.06 (inactive)	1.01 (inactive)	0.994 (inactive)	1.01 (inactive)	0.976 (inactive)
CCOC(=O)[C@H](CCc1ccccc1)N[C@@H](C)C(=O)N1C(=O)N(C)C[C@H]1C(=O)O [Imidapril hydrochloride] (20 µM)	1.19	1.05	1.05	1.2	0.963 (inactive)	0.931 (inactive)	1.03 (inactive)	1.05 (inactive)	0.997 (inactive)	1.01 (inactive)	0.989 (inactive)	1.05 (inactive)
NC(=O)N1c2ccccc2CC(=O)c2ccccc21 [Oxcarbazepine] (20 µM)	0.964	1.01	0.977	1	1.07 (inactive)	0.996 (inactive)	1.02 (inactive)	1 (inactive)	1.01 (inactive)	1.02 (inactive)	0.994 (inactive)	1.01 (inactive)
Nc1c(Br)cc(Br)cc1CN[C@H]1CC[C@H](O)CC1 [Ambroxol hydrochloride] (20 µM)	0.943	1.07	0.958	0.75	1.03 (inactive)	1.04 (inactive)	1 (inactive)	1.05 (inactive)	1 (inactive)	1.01 (inactive)	0.991 (inactive)	0.985 (inactive)
COc1ccc2c(c1)c(CC(=O)OC/C=C(\C)CC/C=C(\C)CCC=C(C)C)c(C)n2C(=O)c1ccc(Cl)cc1 [Indometacin farnesil] (20 µM)	1.02	1.04	1.06	1.16	0.986 (inactive)	0.94 (inactive)	1.03 (inactive)	1.03 (inactive)	1.01 (inactive)	1.04 (inactive)	0.984 (inactive)	1.06 (inactive)
CCN(CC)CCNC(C(=O)OCCC(C)C)c1ccccc1 (stereo not given) [Camylofine chlorhydrate] (20 µM)	1.11	0.997	1.02	0.857	1.04 (inactive)	0.953 (inactive)	0.943 (inactive)	0.998 (inactive)	1 (inactive)	0.985 (inactive)	0.988 (inactive)	0.94 (inactive)
CO[C@@]1(NC(=O)C(C(=O)O)c2ccc(O)cc2)C(=O)N2C(C(=O)O)=C(CSc3nnnn3C)CO[C@@H]21 (stereo not given in full) [Moxalactam disodium salt] (20 µM)	0	0.0889	1.02	0.0817	0.893 (inactive)	0.0273 (active)	0.06 (active)	1.5 (inactive)	1.02 (inactive)	2 (active)	1.02 (inactive)	0.0586 (active)
O=C(CCNNC(=O)c1ccncc1)NCc1ccccc1 [Nialamide] (20 µM)	0.952	0.991	1.02	0.89	1.03 (inactive)	1.01 (inactive)	1 (inactive)	0.997 (inactive)	1 (inactive)	1.03 (inactive)	0.998 (inactive)	1.01 (inactive)
Cc1ccc(Cl)c(Nc2ccccc2C(=O)O)c1Cl [Meclofenamic acid sodium salt monohydrate] (20 µM)	1.01	0.972	1.16	1.12	0.916 (inactive)	0.879 (inactive)	0.959 (inactive)	0.999 (inactive)	0.977 (inactive)	1.03 (inactive)	1.03 (inactive)	0.911 (inactive)
c1ccc(-c2ccc(C(c3ccccc3)n3ccnc3)cc2)cc1 (stereo not given) [Bifonazole] (20 µM)	1.27	1.08	1.02	0.817	0.99 (inactive)	0.923 (inactive)	0.82 (inactive)	1.04 (inactive)	1.01 (inactive)	0.981 (inactive)	1 (inactive)	0.927 (inactive)
N[C@H]1CONC1=O [(S,-) Cycloserine] (20 µM)	0.942	0.968	0.982	0.975	0.94 (inactive)	0.954 (inactive)	0.905 (inactive)	1.02 (inactive)	1.07 (inactive)	0.959 (inactive)	1.05 (inactive)	0.81 (inactive)
COc1ccc(OC)c(C(O)CNC(=O)CN)c1 (stereo not given) [Midodrine hydrochloride] (20 µM)	1.08	1.03	1.09	0.949	1.05 (inactive)	1.03 (inactive)	1 (inactive)	1.01 (inactive)	1 (inactive)	0.995 (inactive)	0.995 (inactive)	1 (inactive)
Cc1c(Cl)cccc1Nc1ccccc1C(=O)O [Tolfenamic acid] (20 µM)	1.18	1.01	1.06	1.14	0.917 (inactive)	0.901 (inactive)	0.951 (inactive)	1.07 (inactive)	0.984 (inactive)	1.07 (inactive)	1.01 (inactive)	0.937 (inactive)
CN(C)CCOc1ccc(/C(=C(/CCCl)c2ccccc2)c2ccccc2)cc1 [Toremifene] (20 µM)	1.18	1.1	1.15	0.943	0.943 (inactive)	1.02 (inactive)	0.647 (active)	0.998 (inactive)	0.975 (inactive)	0.98 (inactive)	1.04 (inactive)	0.871 (inactive)
O=C(O)CSCC(=O)NC1CCSC1=O (stereo not given) [Erdosteine] (20 µM)	1.04	1.07	1.03	1.04	0.984 (inactive)	0.962 (inactive)	1.01 (inactive)	0.971 (inactive)	1 (inactive)	0.993 (inactive)	0.993 (inactive)	0.988 (inactive)
CCc1oc2ccccc2c1C(=O)c1cc(I)c(O)c(I)c1 [Benziodarone] (20 µM)	0.283	0.975	1.01	0.707	1.03 (inactive)	0.0565 (active)	0.468 (active)	1.03 (inactive)	1.01 (inactive)	1.05 (inactive)	1.01 (inactive)	0.489 (inactive)
CN1C(=O)OC(C)(C)C1=O [Trimethadione] (20 µM)	1	1.03	1.01	1.27	0.977 (inactive)	0.924 (inactive)	0.948 (inactive)	1.02 (inactive)	0.987 (inactive)	0.991 (inactive)	0.999 (inactive)	0.919 (inactive)
CCCC(=O)N1CCCN(c2nc(N)c3cc(OC)c(OC)cc3n2)CC1 [Bunazosin hydrochloride] (20 µM)	1.05	1.05	1	1.06	1.04 (inactive)	1.02 (inactive)	1 (inactive)	0.989 (inactive)	0.996 (inactive)	0.996 (inactive)	0.984 (inactive)	1.03 (inactive)
